# From PubChem BioAssay
# Several values for one entry are separate records, joined by “and”; a condition that tells them apart may be missing. Equal entries are not always repeated. Records with an inconclusive call do not appear. Activity calls are given as the source filed them. Unless noted, no rule for the calls is given here.
# Assays:
# [1] = circadian clock period modulators, cell-based, LOPAC library, luminescence reporter (AID 2774); conditions: circadian reporter cells, at 7 µM, actives lie on both sides;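 also: values are relative to mean of DMSO wells on each plate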
# [2] = system: Hepatitis C virus NS3 helicase; experiment: HCV NS3 helicase inhibitors, primary screen, biochemical, fluorescence polarization, LOPAC1280 library (AID 687035; in the data active = inhibition above about 37%); conditions: Purified HCV NS3 helicase, Cy5-dT15 ssDNA binding fluorescence polarization; stronger effect = higher value; concentration not given here
# [3] = Cy5 fluorescence quenching or enhancement artefacts, artefact control for HCV NS3 helicase inhibitor project, biochemical, LOPAC1280 (AID 687037); conditions: Cy5-DNA-NS3h complex fluorescence interference counterscreen
# [4] = growth inhibition of DIPG glioma cells, dose response, cell-based, SU-DIPG-XVII, MIPE5.0, CellTiter-Glo, qHTS (AID 1347060; cut-off not given, nearly all actives have AC50 up to about 26 µM;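 as to AC50: cells exposed to compound for 48 hours before viability readout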); conditions: SU-DIPG-XVII viability, CellTiter-Glo ATP luminescence
# [5] = viability loss in pontine glioma line – cell-based, SU-DIPG-XXV, MIPE5.0, CellTiter-Glo, qHTS, dose response (AID 1347065; cut-off not given, nearly all actives have AC50 up to about 26 µM;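 also: cells exposed to compound for 48 hours before ATP readout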); conditions: CellTiter-Glo ATP luminescence
# [6] = phospholipid biosynthesis inhibitors in animal cells, primary screen, cell-based, LOPAC library, screen 4 (AID 1347384); conditions: phospholipid biosynthesis inhibition screen, at 10 µM
# [7] = LFS_MB_P medulloblastoma growth inhibition, cell-based, chromothripsis tumors, cisplatin or BGB combos (AID 1671449; in the data active = inhibition above about 80%;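 also: cells exposed for 96 hours; 0% = vehicle DMSO and 100% = killing by high DMSO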); conditions: LFS_MB_P medulloblastoma cells
# [8] = HDN33 neuroblastoma growth inhibition, cell-based, chromothripsis tumors, cisplatin or BGB combos (AID 1671450; in the data active = inhibition above about 80%;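 also: cells exposed to compound for four days; 0% = vehicle DMSO and 100% = cell killing by high DMSO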); conditions: HDN33 neuroblastoma cells, stronger effect = higher value
# [9] = LFS_MB_1R medulloblastoma cell growth inhibition, synergistic combos for chromothripsis tumors, cisplatin or BGB combos (AID 1671452; in the data active = inhibition above about 80%;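 also: cells exposed for 96 hours before readout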); conditions: LFS_MB_1R medulloblastoma cells, stronger effect = higher value
# [10] = HTB85 osteosarcoma cell growth inhibition, synergistic combos for chromothripsis tumors, BGB or cisplatin IC20 combos (AID 1671453; in the data active = inhibition above about 80%;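 also: cells exposed for 96 hours before readout; 0% = vehicle DMSO and 100% = high DMSO killing control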); conditions: HTB85 osteosarcoma cells, drug combinations, stronger effect = higher value
# [11] = MDA-MB-436 breast carcinoma cell growth inhibition, synergistic combos for chromothripsis tumors, BGB or cisplatin combos (AID 1671458); conditions: MDA-MB-436 breast carcinoma growth inhibition, drug combinations, stronger effect = higher value;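 also: cells exposed for 96 hours; 0% = vehicle DMSO and 100% = killing by high DMSO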
# [12] = growth inhibition of BT084 medulloblastoma cells, cell-based, ICGC_MB145, cisplatin and BGB IC40 combos (AID 1671461; in the data active = inhibition above about 80%;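 also: cells exposed to drugs for 96 hours; 0% = vehicle DMSO and 100% = high DMSO full killing control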); conditions: drug combinations, stronger effect = higher value
# [13] = growth inhibition of RCMB18 medulloblastoma cells, cell-based, cisplatin and BGB IC40 combos (AID 1671462; in the data active = inhibition above about 80%;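 also: cells exposed to compound for four days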); conditions: stronger effect = higher value
# [14] = growth inhibition of CRL1545 osteosarcoma cells, cell-based, cisplatin and BGB IC20 combos (AID 1671464; in the data active = inhibition above about 80%;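 also: cells exposed to compound for 96 hours before readout; 0% = vehicle DMSO and 100% = high DMSO killing control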); conditions: stronger effect = higher value
# [15] = system: Aerobactin synthetase IucA (Klebsiella pneumoniae); experiment: IucA aerobactin synthetase inhibitors, biochemical, Tocris library, absorbance (AID 1345561); conditions: purified IucA enzyme assay, absorbance (OD) read-out; stronger effect = lower value;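 tested at 8 µM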;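 also: 100% = enzyme without compound and 0% = no enzyme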
# [16] = hESC survival regulators, cell-based (AID 493140); conditions: human embryonic stem cell survival screen; stronger effect = higher value;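 also: cells exposed to compounds for four days before counting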
# [17] = SU-DIPG-XXV glioma cell viability, MIPE5.0 library, qHTS (AID 1347068; cut-off not given, nearly all actives have IC50 up to about 30 µM)
# [18] = reducers of polyQ inclusions in PC12 cells, cell-based, NGF-treated PC12, GFPQ80 (AID 1614); conditions: PC12 NGF-treated GFP-polyQ80 inclusion reduction;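 also: lower means fewer inclusions and 0 means no inclusions at all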
# [19] = growth inhibition of DIPG glioma cells, dose response, cell-based, SU-DIPG-XIII, MIPE5.0, CellTiter-Glo, qHTS (AID 1347064; cut-off not given, nearly all actives have AC50 up to about 23 µM;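 as to AC50: cells exposed to compound for 48 hours before the viability read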); conditions: SU-DIPG-XIII viability, CellTiter-Glo ATP luminescence
# [20] = SU-DIPG-VI glioma cell viability, MIPE4.0 library, CellTiter-Glo luminescence, qHTS (AID 1347066; cut-off not given, nearly all actives have AC50 up to about 30 µM;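 also: cells exposed to compound for 48 hours before readout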); conditions: CellTiter-Glo ATP luminescence
# [21] = measured here: combination with BGB IC40, at 0.05 µM
# [22] = measured here: with BGB IC20 combination, at 0.5 µM
# [23] = measured here: with cisplatin IC20 combination, at 0.5 µM
# [24] = measured here: combination with cisplatin, at 0.5 µM
compound,measurement,setting,value
COc1cc(NS(C)(=O)=O)ccc1Nc1c2ccccc2nc2ccccc12,period change,[1],-0.215 h (inactive)
same,inhibition,[2],-8% (inactive)
same,fluorescence ratio (interference),[3],0.9 (inactive)
same,AC50,[4],934 nM (active)
same,AC50,[5],11800 nM (active)
same,outcome,[6],inactive
same,inhibition,"[7]; at 0.5 µM, stronger effect = higher value",66.6% (inactive) and -15.7% (inactive)
same,inhibition,"[7]; measured here: combination with BGB IC20, at 0.005 µM",-8.73% and -9.94%
same,inhibition,"[7]; measured here: combination with BGB IC40, at 0.005 µM",-5.2% and -25.6%
same,inhibition,[7]; [21],-1.49% and -18.2%
same,inhibition,"[7]; measured here: combination with cisplatin, at 0.5 µM, stronger effect = higher value",79.4% and -1.04%
same,inhibition,"[7]; measured here: combination with cisplatin, at 5 µM, stronger effect = higher value",41.8% and 26.1%
same,inhibition,"[8]; BGB combo, at 5 µM",88.5% and 63.3%
same,inhibition,[8]; at 0.5 µM,50.8% (inactive) and 41.9% (inactive)
same,inhibition,"[8]; cisplatin combo, at 5 µM",68.8% and 65.8%
same,inhibition,[8]; [22],51.3% and 43.7%
same,inhibition,[8]; [23],45.8% and 24%
same,inhibition,"[8]; single agent, at 5 µM",88.6% and 78.5%
same,inhibition,[9]; at 0.5 µM,1.68% (inactive) and -19.1% (inactive)
same,inhibition,[9]; [21],17.9% and -5.14%
same,inhibition,[9]; [24],10% and -20.9%
same,inhibition,"[9]; measured here: combination with cisplatin, at 5 µM",63.4% and 27.6%
same,inhibition,[10]; at 0.5 µM,17.3% (inactive) and 24.9% (inactive)
same,inhibition,"[10]; measured here: with BGB IC20, at 0.5 µM",3.95% and 14.9%
same,inhibition,"[10]; measured here: with BGB IC20, at 5 µM",82.3% and 79.8%
same,inhibition,"[10]; measured here: with cisplatin IC20, at 0.5 µM",25% and 29.1%
same,inhibition,"[10]; measured here: with cisplatin IC20, at 5 µM",87.8% and 84.6%
same,inhibition,"[10]; single agent, at 5 µM",91% and 89.1%
same,inhibition,[11]; at 0.5 µM,43.4% (inactive) and 40.4% (inactive)
same,inhibition,"[11]; measured here: BGB combination, at 0.5 µM",27.5% and 21.1%
same,inhibition,"[11]; measured here: BGB combination, at 5 µM",55% and 42.6%
same,inhibition,"[11]; measured here: cisplatin combination, at 0.5 µM",41.4% and 47.1%
same,inhibition,"[11]; measured here: cisplatin combination, at 5 µM",67.1% and 66.9%
same,inhibition,[12]; at 0.5 µM,-11.3% (inactive) and -37.4% (inactive)
same,inhibition,"[12]; cisplatin combination, at 0.5 µM",-2.36% and -21.2%
same,inhibition,"[12]; cisplatin combination, at 5 µM",23.7% and 15.2%
same,inhibition,"[12]; measured here: BGB IC40 combination 0.05 uM, at 0.05 µM",53.7% and -12.4%
same,inhibition,"[12]; single agent, at 5 µM",7.96% and 23.3%
same,inhibition,[13]; at 0.5 µM,-1.22% (inactive) and -23% (inactive)
same,inhibition,"[13]; cisplatin combo, at 5 µM",58.3% and 44.1%
same,inhibition,"[13]; measured here: BGB IC40 combination, at 0.05 µM",-16.8% and -37.3%
same,inhibition,[13]; [24],28.6% and 11.4%
same,inhibition,"[13]; single agent, at 5 µM",29.4% and 2.77%
same,inhibition,[14]; at 0.5 µM,24% (inactive) and 17.8% (inactive)
same,inhibition,[14]; [22],24.3% and 13.1%
same,inhibition,[14]; [23],23.8% and 20.2%
same,inhibition,"[14]; single agent, at 0.05 µM",42.2% and 26.1%
same,inhibition,"[14]; single agent, at 5 µM",82.1% and 75.5%
O=C(O)C1=CCCNC1,period change,[1],0.125 h (inactive)
same,inhibition,[2],-3% (inactive)
same,fluorescence ratio (interference),[3],1 (inactive)
same,remaining activity,[15],107% (inactive)
same,outcome,[6],inactive
CC(=O)[C@H]1CC[C@H]2[C@@H]3CCC4=CC(=O)CC[C@]4(C)[C@H]3CC[C@]12C,period change,[1],0.25 h (inactive)
same,survival,[16],8.58 (inactive)
same,inhibition,[2],-4% (inactive)
same,fluorescence ratio (interference),[3],0.9 (inactive)
same,outcome,[6],inactive
C=C1C(=O)O[C@H]2[C@H]1CC/C(C)=C/CC[C@@]1(C)O[C@@H]21,remaining activity,[15],83.6% (inactive)
CN[C@H](CC(C)C)C(=O)N[C@H]1C(=O)N[C@@H](CC(N)=O)C(=O)N[C@H]2C(=O)N[C@H]3C(=O)N[C@H](C(=O)N[C@H](C(=O)O)c4cc(O)cc(O)c4-c4cc3ccc4O)[C@H](O)c3ccc(c(Cl)c3)Oc3cc2cc(c3O[C@@H]2O[C@H](CO)[C@@H](O)[C@H](O)[C@H]2O[C@H]2C[C@](C)(N)[C@H](O)[C@H](C)O2)Oc2ccc(cc2Cl)[C@H]1O,period change,[1],-0.05 h (inactive)
same,survival,[16],13.8 (inactive)
same,inhibition,[2],-5% (inactive)
same,fluorescence ratio (interference),[3],1 (inactive)
same,outcome,[4],inactive
same,outcome,[5],inactive
same,outcome,[17],inactive
same,outcome,[6],inactive
CCCn1c(=O)c2[nH]c(C3CCCC3)nc2n(CCC)c1=O,inclusion score,[18],2
same,period change,[1],-0.025 h (inactive)
same,inhibition,[2],0% (inactive)
same,fluorescence ratio (interference),[3],1 (inactive)
same,remaining activity,[15],119% (inactive)
same,outcome,[6],inactive
C[C@H](CCC(=O)O)[C@H]1CC[C@H]2[C@@H]3[C@H](O)C[C@@H]4C[C@H](O)CC[C@]4(C)[C@H]3CC[C@]12C,survival,[16],11.7 (inactive)
same,outcome,[4],inactive
same,outcome,[19],inactive
same,outcome,[20],inactive
same,outcome,[17],inactive
C[C@H]1O[C@@H](O[C@H]2[C@@H](O)C[C@H](O[C@H]3[C@@H](O)C[C@H](O[C@H]4CC[C@@]5(C)[C@H](CC[C@@H]6[C@@H]5C[C@@H](O)[C@]5(C)[C@@H](C7=CC(=O)OC7)CC[C@]65O)C4)O[C@@H]3C)O[C@@H]2C)C[C@H](O)[C@@H]1O,survival,[16],0.667 (inactive)
same,AC50,[4],166 nM (active)
same,AC50,[19],132 nM (active)
same,AC50,[5],166 nM (active)
same,AC50,[20],95.9 nM (active)
O=C(O)c1c2ccccc2cc2ccccc12,inclusion score,[18],2
same,remaining activity,[15],101% (inactive)
O=C(O)Cc1nn(Cc2ccc(Br)cc2F)c(=O)c2ccccc12,remaining activity,[15],92.7% (inactive)
C[C@@]12C[C@@]3(O)O[C@@H](O1)[C@]1(COC(=O)c4ccccc4)[C@H]3C[C@@]12O[C@@H]1O[C@H](CO)[C@@H](O)[C@H](O)[C@H]1O,outcome,[20],inactive
COc1cc2c(c(OC)c1OC)-c1ccc(OC)c(=O)cc1C(NC(C)=O)CC2 (centres undefined),remaining activity,[15],109% (inactive)
COc1c(O)cc2c(c1O)[C@@H]1O[C@H](CO)[C@@H](O)[C@H](O)[C@H]1OC2=O,outcome,[20],inactive
COc1ccc(-c2cc(=O)c3c(O)cc(O[C@@H]4O[C@H](CO[C@@H]5O[C@@H](C)[C@H](O)[C@@H](O)[C@H]5O)[C@@H](O)[C@H](O)[C@H]4O)cc3o2)cc1O,outcome,[4],inactive
same,outcome,[19],inactive
same,outcome,[5],inactive
same,outcome,[20],inactive
same,outcome,[17],inactive
O=C(O)c1cc(=O)c2ccc(Cl)cc2[nH]1,period change,[1],-0.105 h (inactive)
same,remaining activity,[15],104% (inactive)
CCC[C@@H]1C[C@@H](C(=O)N[C@@H]([C@H]2O[C@H](SC)[C@H](O)[C@@H](O)[C@H]2O)[C@H](C)Cl)N(C)C1,outcome,[4],inactive
same,outcome,[19],inactive
same,outcome,[5],inactive
same,outcome,[17],inactive
C[C@H](CCC(=O)O)[C@H]1CC[C@H]2[C@@H]3CC[C@@H]4C[C@H](O)CC[C@]4(C)[C@H]3CC[C@]12C,survival,[16],3.25 (inactive)
COc1ccc(-c2cc(=O)c3c(O)c(OC)c(OC)cc3o2)cc1O,outcome,[6],inactive
NCCCCCCNS(=O)(=O)c1cccc2c(Cl)cccc12,inclusion score,[18],1
same,period change,[1],0.025 h (inactive)
